According to PubChem BioAssay AID1159580 (chemical genetic matrix, 2015):
In all, about 5,500 compounds went through this assay and about 2,000 (36%) were called active. Inconclusive results (about 18%) are left out. Cut-off read from the data, not from the text of the source: active = normalized growth mostly below about 0.91 (no sharp cut-off); inconclusive = no clear call, values can overlap the other calls; inactive = mostly above about 0.92. Some of the results follow.

Test: chemical genetic growth profiling, strain panel (AID 1159580);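 note: tested at 20 µM; growth read once vehicle control cultures reached saturation at 30 °C; 1 = growth at the plate median or of vehicle wells; lower values mean less growth of the strain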
Settings: S. cerevisiae deletion strains, growth OD

Measured: normalized growth

N#CC(C#N)=Cc1ccc(-c2ccccc2C(F)(F)F)o1
active: locus YLR113W, strain HOG1, stronger effect = lower value 0.758
inactive: locus YAR019C, strain CDC15, stronger effect = lower value 0.947 | locus YBL105C, strain PKC1, stronger effect = lower value 0.946 | locus YBR135W, strain CKS1, stronger effect = lower value 0.947 | locus YBR136W, strain MEC1, stronger effect = lower value 0.947 | locus YBR160W, strain CDC28, stronger effect = lower value 0.95 | locus YDL017W, strain CDC7, stronger effect = lower value 0.947 | locus YDL028C, strain MPS1, stronger effect = lower value 0.954 | locus YDL101C, strain DUN1, stronger effect = lower value 0.925 | locus YDL108W, strain KIN28, stronger effect = lower value 0.953 | locus YDL132W, strain cdc53, stronger effect = lower value 0.947 | locus YDL214C, strain PRR2, stronger effect = lower value 0.901 | locus YDR052C, strain DBF4, stronger effect = lower value 0.957 | locus YDR054C, strain cdc34, stronger effect = lower value 0.94 | locus YDR226W, strain ADK1, stronger effect = lower value 0.943 | locus YDR477W, strain SNF1, stronger effect = lower value 0.913 | locus YER123W, strain YCK3, stronger effect = lower value 0.876 | locus YER133W, strain GLC7, stronger effect = lower value 0.925 | locus YFL009W, strain cdc4, stronger effect = lower value 0.94 | locus YFL029C, strain CAK1, stronger effect = lower value 0.945 | locus YFR003C, strain YPI1, stronger effect = lower value 0.944 | locus YFR019W, strain FAB1, stronger effect = lower value 0.898 | locus YFR028C, strain CDC14, stronger effect = lower value 0.94 | locus YGR040W, strain KSS1, stronger effect = lower value 0.903 | locus YGR052W, strain FMP48, stronger effect = lower value 0.871 | locus YGR092W, strain DBF2, stronger effect = lower value 0.783 | locus YHR030C, strain SLT2, stronger effect = lower value 0.875 | locus YHR079C, strain IRE1, stronger effect = lower value 0.905 | locus YHR082C, strain KSP1, stronger effect = lower value 0.906 | locus YHR205W, strain SCH9, stronger effect = lower value 0.784 | locus YIL147C, strain SLN1, stronger effect = lower value 0.948 | locus YJL095W, strain BCK1, stronger effect = lower value 0.838 | locus YJL128C, strain PBS2, stronger effect = lower value 0.866 | locus YJL157C, strain FAR1, stronger effect = lower value 0.907 | locus YJR016C, strain ILV3, stronger effect = lower value 0.95 | locus YJR066W, strain TOR1 (second series), stronger effect = lower value 0.873 | locus YJR066W, strain TOR1, stronger effect = lower value 0.893 | locus YKL048C, strain ELM1, stronger effect = lower value 0.899 | locus YKL067W, strain YNK1, stronger effect = lower value 0.89 | locus YKL101W, strain HSL1, stronger effect = lower value 0.873 | locus YKL193C, strain SDS22, stronger effect = lower value 0.942 | locus YKL203C, strain TOR2, stronger effect = lower value 0.931 | locus YLR133W, strain CKI1, stronger effect = lower value 0.891 | locus YLR403W, strain SFP1, stronger effect = lower value 0.848 | locus YML070W, strain DAK1, stronger effect = lower value 0.894 | locus YMR001C, strain CDC5, stronger effect = lower value 0.94 | locus YMR205C, strain PFK2 (second series), stronger effect = lower value 0.899 | locus YMR277W, strain FCP1, stronger effect = lower value 0.935 | locus YNL006W, strain LST8, stronger effect = lower value 0.949 | locus YNL020C, strain ARK1, stronger effect = lower value 0.892 | locus YNL161W, strain CBK1, stronger effect = lower value 0.941 | locus YNL183C, strain NPR1, stronger effect = lower value 0.864 | locus YNL207W, strain RIO2, stronger effect = lower value 0.943 | locus YNL222W, strain SSU72, stronger effect = lower value 0.951 | locus YNL307C, strain MCK1 (second series), stronger effect = lower value 0.788 | locus YOL078W, strain AVO1, stronger effect = lower value 0.939 | locus YOL136C, strain PFK27, stronger effect = lower value 0.851 | locus YOR061W, strain CKA2, stronger effect = lower value 0.907 | locus YOR119C, strain RIO1, stronger effect = lower value 0.964 | locus YOR231W, strain MKK1, stronger effect = lower value 0.87 | locus YOR329C, strain SCD5, stronger effect = lower value 0.944 | locus YPL031C, strain PHO85, stronger effect = lower value 0.895 | locus YPL153C, strain RAD53, stronger effect = lower value 0.907 | locus YPL204W, strain HRR25, stronger effect = lower value 0.88 | locus YPL209C, strain IPL1, stronger effect = lower value 0.947 | locus YPL256C, strain CLN2, stronger effect = lower value 0.929 | locus YPR025C, strain CCL1, stronger effect = lower value 0.948 | locus YPR106W, strain ISR1, stronger effect = lower value 0.938 | locus YPR111W, strain DBF20, stronger effect = lower value 0.916 | strain NNK1, stronger effect = lower value 0.922 | strain TSCII, stronger effect = lower value 0.935
